# Out of some 300,000 compounds screened, about 2,300 (0.77%) were called active. The sample as a whole holds a higher share of actives than the screen did. Values without a mark were called inactive.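 Rule for the calls: active = mean activation of at least 80% with every replicate also reaching 80%; inconclusive = mean reaches 80% but some replicate falls short; inactive = the rest.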
# Test: activators of MITF-driven TRPM1 promoter reporter, primary screen, cell-based, SK-MEL-5, luciferase, single point (AID 588334);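 note: 0% = neutral control wells and 100% = parthenolide positive control wells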
# Conditions: SK-MEL-5 TRPM1-promoter luciferase, 24 h; at 12.5 µM; active compounds read high; % of positive control, neutral wells = 0
row,SMILES,activation
1,Cc1ccccc1OCC(=O)Nc1ccc(N2CCN(C(=O)C(C)C)CC2)c(Cl)c1,-59.2%
2,COc1cc(C(=O)OCc2cc(=O)n3ccsc3n2)ccc1OC(C)C,25%
3,COc1cc(/C=C/c2ccc(/C=C/c3cc(OC)c(OC)c(OC)c3)cc2)cc(OC)c1OC,-15.7%
4,Cc1c(NS(=O)(=O)c2cccc(C(=O)Nc3ccc(SC(F)F)cc3)c2)c(=O)n(-c2ccccc2)n1C,-11%
5,C=CC[C@@H](Cc1ccc(F)cc1)C(=O)OC[C@H]1CCCN1C(=O)[C@H](CC=C)CC(=O)N(CCO)Cc1ccccc1,12.6%
6,Brc1ccccc1/C=N/Nc1nc2ccccc2o1,81.1% (active)
7,C=CC(COCc1ccccc1)N(CC(=O)OC)S(=O)(=O)c1cc(Br)ccc1OC (stereo unspecified),-10.3%
8,Cc1nn2cc(-c3ccc(Cl)cc3)cnc2c1Br,132% (active)
9,C=CC(=O)Nc1ccc(Nc2ccnc(Nc3ccc(N4CCN(C)CC4)cc3)n2)cc1,-13.2%
10,CSc1ccccc1NC(=O)c1cnc2sc(C)cn2c1=O,126% (active)
11,Cc1ccc(S(=O)(=O)N2CCN(C(=O)COC(=O)/C=C/c3cccc(Cl)c3)CC2)c(C)c1,4.12%
12,CCc1ccccc1OCC(=O)Nc1ccc2c(c1)OCCO2,89.7% (active)
13,COC(=O)CSc1nc(C)c2ccc(OC)cc2n1,16.3%
14,CCNC(=O)N(CC)C[C@H]1N[C@@](CC)(C(=O)OC)[C@H]2C(=O)N(Cc3ccccc3)C(=O)[C@@H]12,0.033%
15,COC(=O)c1ccc(NC(=O)Nc2ccc(C)cc2)cc1,25.4%
16,COC(=O)[C@@]1(C)[C@H]2C(=O)N(Cc3ccccc3)C(=O)[C@H]2[C@H]2CN=C(SCC3CC3)N21,-1.12%
17,O=C(NNc1ncnc2c1cnn2-c1ccccc1)c1ccco1,2.51%
18,CNN/C(N=Cc1ccc([N+](=O)[O-])s1)=N\S(=O)(=O)c1cc(C)c(Cl)cc1SCc1ccccc1,-22.7%
19,O=C(/C=C/c1ccc(Cl)cc1)Nc1ccc(S(=O)(=O)Nc2ncccn2)cc1,-11.3%
20,O=C1C=C(NS(=O)(=O)c2ccccc2)C(=O)c2ccccc21,-65.5%
21,CSc1ccccc1OCc1cc(C(=O)N2C[C@H]3CC[C@H]2C3)no1,91.7% (active)
22,CCOC(=O)c1ccccc1NC(=O)CSc1nc2c(sc(=S)n2CC)c(=O)[nH]1,1.55%
23,C=CCNC(=O)/C=C/c1ccc(C(C)C)cc1,89.4% (active)

row,SMILES,activation
1,CC(=O)OC1CCC2C3CCC4=C(CC(F)C(=O)C4)C3CCC12C (stereo unspecified),0.663%
2,CN1CCN(C(=O)c2ccc(-c3ccc(Br)cc3)o2)CC1,123% (active)
3,FC(F)(F)c1cccc(Nc2ncnc3ccccc23)c1,0.633%
4,COc1ccc(OCc2cc(C(=O)NCC3(C)COC3)no2)c(Cl)c1,37.2%
5,O=C(Cc1ccc(NC(=O)C2CCCN(C(=O)C3CCCCC3)C2)cc1)Nc1cccc(C(=O)N2CCCCC2)c1 (stereo unspecified),2.88%
6,Cc1ccc(NC(=O)C2CCC(C(C)(C)C)CC2)cc1S(=O)(=O)N1CCOCC1 (stereo unspecified),-5.55%
7,Cc1ccc(Nc2c(O)nc[nH]c2=O)cc1C,-6.95%
8,CCC(C)C1(C2CCCC2)NC(=O)NC1=O (stereo unspecified),-0.575%
9,CC(=O)NS(=O)(=O)c1ccc(NC(=O)C2C3C=CC(C3)C2C(=O)O)cc1 (stereo unspecified),-12.7%
10,CSc1ncnc2c1ncn2CC(=O)C1CCC2C3CCC4=CC(=O)CCC4(C)C3CCC12C (stereo unspecified),-44.7%
11,COc1ccc(N=Nc2ccc(O)c(P(=O)(c3ccccc3)c3ccccc3)c2)cc1,5.85%
12,O=c1c2ccccc2nnn1CSc1nnnn1-c1ccccc1,87.9% (active)
13,COc1cc(OC)cc(-c2cc3ccc(F)cc3cn2)c1,111% (active)
14,Cc1nc2cc(NC(=O)NC3CC3)ccc2n1C,13.8%
15,COc1ccc(C(=O)NC2CCN(C(=S)Nc3ccccc3)CC2)cc1,-0.484%
16,Cn1cc(C2OC(=O)c3ccccc32)c2ccccc21 (stereo unspecified),-10.6%
17,CS(=O)(=O)N1CCc2cc(C(=O)Nc3ccccc3Br)ccc21,85.3% (active)
18,O=C(NN=Cc1ccc([N+](=O)[O-])cc1)C1CC1,17.3%
19,COc1cccc(NC(=O)c2ccccc2SC)c1,6.57%
20,COc1cc(C2CC(=O)Oc3cc(OC)c(OC)c(OC)c32)cc(OC)c1OC (stereo unspecified),1.92%
21,O=C(Cc1ccc(Cl)cc1)NCc1nc(-c2ccccc2)no1,14.2%
22,O=C(CSc1nnc(-c2ccco2)n1CC1CCCO1)c1ccccc1 (stereo unspecified),5.67%
23,CC(C)(C)c1ccc(/C=C/C(=O)Nc2ncccn2)cc1,118% (active)

row,SMILES,activation
1,O=C(Cc1nc2ccccc2[nH]c1=O)c1ccc(Cl)cc1,50.8%
2,O=C(CC(=O)c1cccnc1)c1ccccc1,48%
3,O=C(COC(=O)c1cccs1)NCc1cccs1,3.86%
4,Cc1cc([N+](=O)[O-])ccc1NS(=O)(=O)c1ccccc1,6.15%
5,Cc1ccc(-c2noc(C3CCCN(C(=O)c4cccc(Cl)c4)C3)n2)o1 (stereo unspecified),102% (active)
6,CC(C=Cc1ccccc1)=NNS(=O)(=O)c1ccc([N+](=O)[O-])cc1,-13.6%
7,Cc1cc(/C=C2\SC(=O)N(C)C2=O)c(C)n1-c1cccc(C(=O)O)c1,3.12%
8,C=CCCC(=O)N1C[C@H]2CON(C)[C@H]2C[C@H]1c1cccc(Nc2ccccc2)c1,17.1%
9,COc1ccc(Nc2nnc(C)c3ccccc23)cc1,24.4%
10,CCCN(CCC)S(=O)(=O)c1cc2c(cc1Br)CCN2C(=O)CC,3.88%
11,CCOc1ccc(Cn2nnc(C(=O)NCc3ccccc3)c2N)cc1,0.298%
12,C=CCOC(=O)N1CCC2CC1c1cc(-c3ccc(OC)cc3)ccc12 (stereo unspecified),-2.99%
13,O=C1COc2c1ccc(O)c2O,1.19%
14,COc1ccc(NC(=O)/C(N=Nc2cccc(S(=O)(=O)Nc3ccc(SC(F)F)cc3)c2)=C(\C)O)cc1,-7.51%
15,CCc1c(C)c2ccc(OC3CCCCC3=O)cc2oc1=O (stereo unspecified),92.6% (active)
16,O=c1[nH]c2c(c(=O)n1-c1ccccc1)CCO2,1.65%
17,Cc1ccc(S(=O)(=O)N2CCN(C(=O)c3cc(S(=O)(=O)N4CCOCC4)ccc3F)CC2)cc1,-4.55%
18,CCCCNC1(C#N)CCN(Cc2ccccc2)CC1,0.419%
19,NC(=O)C1(Nc2ccc(-c3ccccc3)cc2)CCCC1,5.06%
20,O=C1C[C@@H]2c3c(cccc3CN1Cc1ccccc1)C[C@@H](O)[C@H]2O,8.46%
21,COc1ccc(CC(=O)NC(C)c2ccc(Cl)c(Cl)c2)cc1S(=O)(=O)N1CCOCC1 (stereo unspecified),6.68%
22,O=C(OCC(=O)N1CCCC1)c1ccco1,4.95%
23,Cc1cc(NC(=O)C(C)SCC(=O)Nc2cccc(S(=O)(=O)N3CCCCCC3)c2)no1 (stereo unspecified),-15.9%

row,SMILES,activation
1,COc1ccc(CNCCCNCc2ccc(OC)c(OC)c2)cc1OC,7.54%
2,COc1ccc(-c2noc(-c3cccc(OC)c3OC)n2)cc1OC,88.3% (active)
3,COc1ccc(C(=O)NC2=NCCS2)c(OC)c1,33.9%
4,COc1ccc(S(=O)(=O)N2CCc3ccccc32)cc1C(=O)Nc1cc(S(C)(=O)=O)ccc1Cl,-34%
5,CN(C)c1cc[n+](Cc2ccccc2)cc1,-11.3%
6,O=C(CSCc1ccccc1)N1CCc2ccccc21,95% (active)
7,CC(C(=O)N1CCc2ccccc21)N(C)CC(=O)Nc1ccc(F)cc1 (stereo unspecified),13.5%
8,O=C(CC1Sc2ccccc2NC1=O)NNc1ccc(Cl)c(Cl)c1 (stereo unspecified),9.23%
9,CCN(CC)CCCC(C)n1c2nc(=O)[nH]c(=O)c-2nc2cc(Cl)ccc21 (stereo unspecified),-84%
10,CCCc1nc(SCC(=O)Nc2ccc(S(=O)(=O)N(C)C)cc2)c2ccccc2n1,-0.188%
11,C[C@@H]1NS(=O)(=O)c2cc(Cl)ccc2O[C@@H]1c1ccccc1,2.48%
12,CCCCn1nc(C(=O)N2CCc3ccccc32)c2ccccc2c1=O,-15.9%
13,O=C(Nc1ccc(O)cc1)c1ccc(NC(=O)c2ccco2)cc1,30.3%
14,CN1CCOC1c1ccc(C2OCCN2C)cc1 (stereo unspecified),-9.68%
15,CCOc1ccc(C(=O)Nc2cccc(SC)c2)cc1,84.3% (active)
16,O=C(Nc1c(Br)cc2c(c1Br)Cc1cc([N+](=O)[O-])ccc1-2)C(Cl)Cl,-16.6%
17,COc1cc(C(=O)CCc2ccc3c(c2)OCO3)cc(OC)c1OC,-4.27%
18,Cc1cccc(C)c1NC(=S)N1CCCCCC1,-1.99%
19,Cc1cccc(NC(=O)Nc2cccc(Oc3c(F)c(F)c(F)c(F)c3F)c2)c1,16.2%
20,Cc1ccc(C(=O)O)c(NC=O)c1OCc1ccccc1,11%
21,Cc1ccn(-c2cccc(-n3ccc(C)n3)n2)n1,119% (active)
22,COc1ccc(-c2nnc3ccc(SCc4ccccc4)nn23)cc1,-5.03%

# From PubChem BioAssay AID588334 (Broad Institute, 2011)
